Assay results as given in PubChem BioAssay AID485317 (Broad Institute, 2010).
Out of some 290,000 compounds screened, about 11,000 (3.8%) were called active.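 How the source made its calls: active means mean replicate inhibition above about 79%, with every replicate also reaching it (limit read from the data); inconclusive means only one of the two criteria met; inactive means mean below limit and not every replicate reaching it.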 The sample as a whole holds a higher share of actives than the screen did.

Each compound was assayed against FAD-linked sulfhydryl oxidase ALR (Homo sapiens) (UniProt P55789) (assay: ALR-catalysed DTT oxidation blockers – biochemical, H2O2 detection, HRP-luminol luminescence, single point, primary screen (AID 485317)). Conditions: purified ALR, active compounds read high, concentration not given here.
FAD-linked sulfhydryl oxidase ALR (Homo sapiens), sequence (P55789 whole entry, looked up): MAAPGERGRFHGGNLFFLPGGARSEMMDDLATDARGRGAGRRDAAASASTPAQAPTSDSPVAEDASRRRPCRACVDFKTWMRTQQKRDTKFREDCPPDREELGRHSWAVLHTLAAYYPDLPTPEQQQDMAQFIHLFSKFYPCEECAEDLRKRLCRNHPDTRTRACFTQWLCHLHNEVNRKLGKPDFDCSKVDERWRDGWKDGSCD

inhibition, inactive:
O=C(CN1C(=O)c2ccc([N+](=O)[O-])cc2C1=O)Nc1nnc(C2CC2)s1 -1.72%, CN(CC(=O)NNC(=O)CNC(=O)c1ccccc1Cl)S(=O)(=O)c1ccc(Cl)cc1 -3.96%, O=c1[nH]nc(CSCc2ccccc2Cl)[nH]1 -8.43%, Cc1nc2ccccn2c(=O)c1NC(=O)c1cccs1 -1.56%, CCC(C)c1ccccc1N1CC(C(=O)N2CCN(S(=O)(=O)c3ccc(F)cc3)CC2)CC1=O (centres undefined) 1.3%, O=C1CCCCC1Sc1ccc(Cl)cc1[N+](=O)[O-] (centres undefined) -27.8%, Cc1cc(C)n(-c2ccc(C(=O)O)cc2[N+](=O)[O-])n1 -3.49%, O=C(NCc1ccncc1)c1ccc(NS(=O)(=O)c2cccc([N+](=O)[O-])c2)cc1 -17.6%, CC(Sc1nn(-c2ccc(Cl)cc2)c(=S)s1)C(=O)NCC1CCCO1 (centres undefined) -12.1%, Cc1cc(NC(=O)CSc2nc(=O)cc(N)n2-c2ccc(F)cc2)no1 -1.5%, C[C@H]1CN([C@@H](C)CO)C(=O)Cc2cc(NS(C)(=O)=O)ccc2O[C@@H]1CN(C)CC1CC1 0.795%, Cc1ccc(NS(=O)(=O)c2ccc(C(C)C)cc2)cc1S(=O)(=O)N1CCOCC1 4.5%, COC(=O)c1c(NC(=O)CCCC(=O)O)sc2c1CCCCC2 -5.42%, Cc1ccccc1N1CCN(CCCOc2ccc3c(C)cc(=O)oc3c2)CC1 -0.584%, O=C(Nc1ccccn1)C1CCN(S(=O)(=O)c2ccc3c(c2)OCCO3)CC1 1.39%, COc1ccc(S(=O)(=O)N(C)C[C@H]2Oc3ccc(NS(=O)(=O)c4cccs4)cc3CC(=O)N([C@H](C)CO)C[C@H]2C)cc1 -0.0995%, CC1Sc2ccc(C(=O)NCc3ccccc3Cl)cc2NC1=O (centres undefined) -5.05%, O=C(NCc1ccccc1Cl)C(=O)NCC1CCCN1S(=O)(=O)c1cccs1 (centres undefined) -7.66%, NC(=O)c1c(NC(=O)c2ccccc2)sc2c1CCCC2 -3.69%, CC(C)(C)OC(=O)C[C@@H]1C/C=C\C[C@@H](CC(=O)N[C@H](CO)Cc2ccccc2)C(=O)NC[C@@H](c2ccccc2)OC1=O -0.924%, NC(=O)c1ccsc1NC(=O)COC(=O)Cc1n[nH]c(=O)c2ccccc12 -7.95%, Fc1ccccc1-c1cc2cc3c(cc2cn1)OCO3 0.64%, N#C/C(=C(/O)Cc1cccc2ccccc12)c1nc2ccccc2s1 4.12%, Cc1cc(C)c(C)c(S(=O)(=O)Nc2cccnc2)c1C -4.67%, Oc1ccccc1C1=NN(c2ccccc2)C(c2ccccc2)C1 (centres undefined) 47.4%, CSc1ccc(S(=O)(=O)NCC(=O)OCC(=O)NC2(C#N)CCCCC2)cc1[N+](=O)[O-] -5.06%, Cc1nc2ncnn2c(C)c1CCC(=O)N1CCN(C(=O)c2ccco2)CC1 0.394%, NS(=O)(=O)c1ccc(CCNC(=O)CN2C(=O)c3ccccc3S2(=O)=O)cc1 20.2%, CN(c1ccccc1)S(=O)(=O)c1ccc(C(=O)N2CCN(c3ccccc3Cl)CC2)cc1 -8.17%, Cn1ccnc1SCC(=O)Nc1ccc2c(c1)OCCO2 47.8%, CCOc1ccccc1NC(=O)C1CCC(CNc2c(N3CCOCC3)c(=O)c2=O)CC1 (centres undefined) -8.1%, CCOC(=O)c1sc2nc(C)[nH]c(=O)c2c1C -7.28%, CC(C)NC(=O)Nc1cccc2c1O[C@H](CN(C)S(=O)(=O)c1cccs1)[C@@H](C)CN([C@H](C)CO)C2=O 0.238%, CCn1c(Cc2ccccc2)nnc1SCC(=O)Nc1ccccc1 -28.7%, O=c1oc2ccccc2cc1-c1csc(Nc2ccc(O)cc2)n1 32.6%, COc1ccc(OCC(=O)Nc2cc(C)c(Cl)cc2OC)c([N+](=O)[O-])c1 -2.93%, COc1cccc(C2SCC(=O)N2c2cccc(C)c2)c1OC (centres undefined) -42.2%, O=C(O)/C=C/C(=O)Nc1ccc(F)cc1F 5.9%, Cc1cc(C(C)(C)C)cc(C)c1N -3.27%, Cc1nnc(SCC(=O)N2CCN(c3ccccc3)CC2)n1-c1ccccc1 46.1%, CCN(CC(=O)Nc1ccccc1C(F)(F)F)C(=O)CSCc1c(C)noc1C 6.19%, CCOC(=O)COc1cc(O)c2c(=O)cc(-c3ccccc3)oc2c1 -2.55%, COc1cccc(NC(=S)NCc2ccccn2)c1 -3.74%, COc1cccc(C(O)Cc2nc3ccccc3n2C)c1OC (centres undefined) 2.27%, Cc1ccc(/C=N/NC(=O)CSc2ccccn2)o1 3.05%, COc1ccc(NC(=O)CCC(=O)N2CCN(S(=O)(=O)c3ccc(C)cc3)CC2)c(OC)c1 -6.29%, C=CCn1c(SCC(=O)NCCCO)nc2sc3c(c2c1=O)CCC3 -4.11%, Cc1ccc(Cc2nnc(SCC(=O)Nc3ccccc3C)[nH]c2=O)cc1 -2.8%, Cc1ccccc1-c1cc(C(=O)NCC2CC2)n(CC2CC(c3cccnc3)=NO2)n1 (centres undefined) 10.4%, O=C(c1cnccn1)N1CCN(S(=O)(=O)c2cccc(Cl)c2)CC1 -2.25%, COc1ccc(-c2cnc(SCCNC(=O)c3ccc4c(c3)OCO4)[nH]2)cc1 14.2%, CCCCn1c(N)c(N(CC(C)C)C(=O)C2CSC3(C)CCC(=O)N23)c(=O)[nH]c1=O (centres undefined) -0.99%, COc1ccc2c(c1)O/C(=C\c1ccccc1O)C2=O 0.703%, Cc1cc(NC(=O)CCS(=O)(=O)c2ccc(F)cc2)no1 -5.46%, Cc1cc(=O)oc2cc(OCCC[n+]3ccccc3)ccc12 -10.6%, CCCCn1c(N)c(N(CCOC)C(=O)c2cccc(S(=O)(=O)N3CCCCC3)c2)c(=O)[nH]c1=O -6.18%, C[C@H](CO)N1C[C@H](C)[C@@H](CN(C)C(=O)NC2CCCCC2)Oc2ccc(NC(=O)c3ccncc3)cc2C1=O -4.41%, CC(OC(=O)c1ccc(Cl)cc1O)C(=O)NCCC1=CCCCC1 (centres undefined) -2.95%, O=C(CN1C(=O)c2ccccc2S1(=O)=O)NC1CCCCC1 -2.86%, COc1ccc(C(=O)NC(Cc2ccc(OC(=O)c3ccc(OC)cc3)cc2)C(=O)O)cc1 (centres undefined) 15.2%, O=C(NCC(c1cccs1)N1CCOCC1)c1cc(Cl)ccc1[N+](=O)[O-] (centres undefined) -35.8%, CCCCN(C(=O)c1ccc2ccccc2c1)c1c(N)n(CCCC)c(=O)[nH]c1=O -4.16%, O=C(N[C@@H](Cc1ccccc1)C(=O)OCc1ccccc1)c1nc[nH]c1C(=O)NC1CCNCC1 63.1%, COc1ccc(CNc2nc3c(c(=O)[nH]c(=O)n3C)n2Cc2ccccc2)cc1 -2.89%, COc1cc(CC(=O)Nc2nc(-c3ccc(F)c(F)c3)cs2)cc(OC)c1OC 0.225%, CCOC(=O)Cc1csc(NC(=O)COc2ccc3c(C)cc(=O)oc3c2)n1 -3.23%, CCCCn1c(N)c(N(CCC(C)C)C(=O)c2ccc(COc3ccccc3)o2)c(=O)[nH]c1=O 0.673%, C=Cn1c(C(=O)O)ccc1-c1ccc(OC)cc1 6.07%, Cc1ccc(SCC(=O)Nc2nncs2)cc1 -6.08%, COc1ccc(C(=O)Nc2ccccc2C(=O)NCc2ccco2)cc1 -4.1%, CCCc1ccc(C(=O)COC(=O)CN2C(=O)NC3(CCCCC3C)C2=O)cc1 (centres undefined) -2.13%, CCOC(=O)N1CCN(C(=O)CSc2nc(=O)n3cccc(C)c3n2)CC1 1.32%, CC1CCCN(Cc2nc3c(c(=O)n(C)c(=O)n3C)n2CC(=O)c2ccccc2)C1 (centres undefined) -8.6%, N#Cc1cccc(OC(=O)c2ccc3c(=O)n4c(nc3c2)CCC4)c1 43.5%, O=C(NCCc1ccc(C(F)(F)F)cc1)c1ccc2c(c1)OCO2 -2.72%

inhibition, active:
O=C(NCC1CCCO1)c1cc2c([nH]c3ccccc32)c(-c2ccc(F)cc2)n1 (centres undefined) 96.9%, C=CCn1c(SCc2ccc(C(=O)NCCO)cc2)nc2ccccc2c1=O 98.7%, COc1cc(/C=N/Nc2ccc(C)cc2)cc(Br)c1O 98.4%, COC(=O)c1ccc(CSc2ccc(S(=O)(=O)N3CCCCC3)cn2)cc1 98.5%, Cn1c2ccccc2c(=O)c2c(=O)n(Cc3ccco3)c(COc3ccccc3)nc21 96.8%, O=C(CSc1nnc(-c2cccnc2)n1Cc1ccco1)c1ccc(Cl)c(Cl)c1 98.2%, CN(CC(=O)NC1CCCCC1)S(=O)(=O)c1cccc2cccnc12 89.5%, Cc1nn(C)c(C)c1Sc1ccccc1N 99.2%, O=C(c1ccco1)N1CCN=C1SCc1cccc(Cl)c1 96.8%, C=CCOc1cccc(C2C(C(=O)c3ccc(C)o3)=C(O)C(=O)N2c2nnc(C)s2)c1 (centres undefined) 92.9%, CC(=O)Nc1ccc(S(=O)(=O)Nc2ccc(N3CCCCC3)cc2)cc1 99.4%, CCCc1nnc(SCC(=O)Nc2ccc(C(=O)OCC)cc2)o1 99.2%, Cc1cc(N2CCN(c3ccccc3)CC2)nc(N2CCOCC2)n1 98.9%, COC(=O)c1ccc(COc2ccc(/C=C/C(=O)c3ccc(OC)c(CSCC(=O)O)c3)cc2OC)cc1 99.4%, Oc1ccc(-c2onc3ccc(Cl)cc23)cc1 81%, COc1ccc(-c2ccc(CCC(=O)O)n2NC(=O)c2ccc(C(C)(C)C)cc2)cc1 98.4%, O=C(N/N=C/c1ccc(O)c(O)c1)C1c2ccccc2Oc2ccccc21 99%, O=C(O)c1ccc(N/N=C/c2cn(-c3ccccc3)nc2-c2cccs2)cc1 98.9%, O=C(NCCCN1CCOCC1)c1cnn2c(-c3ccccc3)cc(-c3ccccc3)nc12 94.1%
